# DAX1 inh-1 – inhibitors of DAX1 repression of SF-1 activated StAR promoter. HEK293T StAR-luciferase reporter, SF-1/DAX-1 repression relief. inhibition, % at 6.8 µM. actives 1.1% (n = 370,000). AID 652010;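 active = inhibition above the mean over all tested compounds plus 3 SD, cut at about 3.6% in these data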;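 also: 0% = DAX-1 cells with DMSO and 100% = cells lacking DAX-1 with DMSO; higher inhibition means more luminescence from relief of DAX-1 repression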
# ssDAF12 agonist – S. stercoralis DAF-12 activation, primary screen; HEK293 ssDAF-12/GRIP1 lit1-tk-luc reporter, luminescence; % of 3 µM dafachronic acid response; activation, % at 6.8 µM; actives 1% (n = 370,000); AID 652126;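 active = activation above the mean over all tested compounds plus 3 SD, cut at about 0.9% in these data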;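 also: 0% = DMSO-only wells and 100% = 3 µM delta7-dafachronic acid wells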
# hgDAF12 agonist – activates the H. glycines DAF-12 receptor ligand-binding domain. HEK293 GAL4-hgDAF12 UAS-luciferase reporter, agonist luminescence; normalized to butyrate control. activation, % at 6.8 µM. actives 1.8% (n = 370,000). AID 687014;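 active = activation above a cutoff set at the mean of all screened compounds plus 3 SD, cut at about 10% in these data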;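 also: 0% = DMSO wells and 100% = sodium butyrate wells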
# hcDAF12 agonist – activates DAF-12 receptor from parasite H. contortus | HEK293 hcDAF-12 lit1-tk-luc reporter, luminescence; 0% DMSO, 100% Δ7-dafachronic acid | activation, % at 6.8 µM | actives 1.4% (n = 370,000) | AID 652067;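 active = activation above the mean of all tested compounds plus 3 SD, cut at about 5.5% in these data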;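 also: 100% = response to 3 µM Δ7-dafachronic acid high control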
# DAX1 inh-2 – NR0B1 (DAX1) inhibition | HEK293 Gal4-DAX1 luciferase reporter, luminescence | inhibition, % at 6.75 µM | actives 0.99% (n = 340,000) | AID 504766;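 active = inhibition above the mean over all tested compounds plus 3 SD, cut at about 4.2% in these data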;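 also: 0% = DAX1-transfected cells with DMSO and 100% = empty-vector control cells with DMSO; inhibition shows as a rise in luminescence from relieved DAX1 repression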
# Target sequence (P51843 207-470 limits assumed): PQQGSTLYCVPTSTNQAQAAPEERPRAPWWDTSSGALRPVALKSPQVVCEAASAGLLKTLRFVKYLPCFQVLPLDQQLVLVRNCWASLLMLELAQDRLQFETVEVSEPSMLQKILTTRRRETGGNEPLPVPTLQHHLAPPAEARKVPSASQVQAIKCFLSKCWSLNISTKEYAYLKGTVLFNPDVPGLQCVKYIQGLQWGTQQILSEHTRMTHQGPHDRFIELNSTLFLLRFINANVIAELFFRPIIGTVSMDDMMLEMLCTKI
# Numbers without * were called inactive; / = not tested or not shown. Only some compounds are listed: those with a hit (about 4.1% of all), similar ones and a draw of the others.
SMILES,DAX1 inh-1,ssDAF12 agonist,hgDAF12 agonist,hcDAF12 agonist,DAX1 inh-2
CCn1c(C)cs/c1=N\C(=S)Nc1ccccc1C,-0.2,-0.8,0.3,0.5,0.5
Nc1[nH]c(C(=O)c2ccccc2)c(-c2ccccn2)c1C(=O)c1c[nH]c2ccccc12,-0.4,1.3*,2.5,-0.1,/
COC(=O)C1CCN(C(=O)COC(=O)c2cc(-c3cccs3)nn2-c2ccccc2)CC1,-1.4,-0.8,3.2,-1.5,4.6*
CC(=O)c1cc(-c2cccc(Cl)c2O)c(=O)n2c1CCC2,-0.3,-0.7,0.6,0.0,/
O=C(OCc1cn(Cc2c(F)cccc2F)nn1)N1CCOCC1,0.5,-0.8,3.0,-1.9,/
Cc1cccc(C)c1NC(=O)c1cnn(-c2ccccc2)c1C,-0.6,-1.1,1.3,-0.1,0.6
Nc1nc(CSc2n[nH]c(-c3ccccc3)n2)nc(Nc2ccccc2)n1,-0.6,-1.7,-4.4,-2.6,-0.4
O=C(CSC(=S)N1CCOCC1)Nc1nc(-c2ccccc2)c(-c2ccccc2)o1,0.8,-1.3,0.5,-0.4,5.6*
CCC(C(=O)NC(C)(C)C)N(C(=O)Cn1nnc(-c2ccccc2F)n1)c1cccc2c1CCCC2 (centres undefined),0.7,-1.3,-1.6,0.4,4.3*
O=C(CSc1nc2c(c(=O)[nH]1)CCCC2)N1CCOCC1,0.1,-0.9,4.0,0.1,/
CCC(CC)c1nnc(NC(=O)c2cc(-c3ccccc3)nc3ccccc23)s1,0.5,-1.5,1.1,-0.8,-0.5
c1ccc(-c2nc3ccccn3c2NCc2ccc3c(c2)OCO3)cc1,0.0,-0.9,6.2,-0.4,-1.1
Cc1ccc(CNC(=O)CSc2ccsc2[N+](=O)[O-])cc1,1.5,-0.5,10.8*,6.5*,0.8
Cc1ccc(/C=N/NC(=O)Nc2ccccc2)o1,2.3,0.0,11.0*,4.4,2.1
COC(=O)[C@]12C[C@H](CC(=O)N3CCN(C(=O)C4CC4)CC3)C(=O)N(Cc3ccccc3)C1=C[C@H](C1CCCC1)O[C@@H]2C,0.1,-0.9,-3.2,-0.5,/
Cc1cc(C)cc(NC(=O)CCc2c(C)nn(-c3ccc(N4CCCCC4)nn3)c2C)c1,4.1*,-0.3,8.2,0.1,0.1
CCc1ccc(Nc2ncc3c(n2)CC(C)(C)CC3=O)cc1,1.3,-0.9,6.7,2.1,7.1*
COc1ccc2c3n([n+]([O-])c2c1)CCN=C3c1cc(Cl)c(N)c(Cl)c1,-0.6,-0.6,0.9,1.0,-0.7
CCCCCCCCN1CN2Cc3cc(OC)ccc3C2CS1(=O)=O (centres undefined),-0.5,-0.6,-0.1,-0.4,/
COC(=O)[C@]12C[C@H](CC(=O)NCCC(C)C)C(=O)N(CCC3=CCCCC3)C1=C[C@H](COCc1ccccc1)O[C@@H]2C,1.5,-1.1,-8.2,-0.8,/
C[C@H](NC(=O)[C@H](Cc1ccccc1)n1c(=O)[nH]c2ccccc2c1=O)C(=O)N1CCC(C(=O)O)CC1,0.0,-1.6,-0.8,0.2,4.9*
COc1ccc(C(CC(=O)c2ccc(C)cc2)Sc2ccccc2N)cc1 (centres undefined),2.8,0.4,5.5,5.7*,0.9
CC1=C(C(=O)Nc2ccc(C)cc2C)C(c2ccc(Cl)cc2)n2nc(C(=O)OC(C)C)nc2N1 (centres undefined),-0.4,-0.9,-0.2,-1.7,4.4*
O=[N+]([O-])c1cc2c(c(CSc3ncccn3)c1)OCOC2,0.4,0.8,4.2,0.8,6.9*
COc1cc(C=C2C(=O)c3ccccc3C2=O)cc(OC)c1,-0.3,-0.4,3.6,4.0,4.7*
SMILES,DAX1 inh-1,ssDAF12 agonist,hgDAF12 agonist,hcDAF12 agonist,DAX1 inh-2
OCc1ccc2c(c1)c(-c1ccc3c(c1)OCCO3)c(-c1ccccc1)n2-c1ccccc1,0.0,0.4,-1.0,2.1,4.4*
Cc1ccccc1C1CC(c2ccccc2OC(F)F)Nc2ncnn21 (centres undefined),0.1,-1.3,-1.1,0.9,-0.6
CN1c2ccccc2Oc2nnc(N3CCN(Cc4ccccc4)CC3)cc21,0.2,-1.7,10.4*,-0.8,-2.6
CC1(C)C=Cc2ccc(O)c(C(=O)/C=C/c3ccccc3)c2O1,/,-2.5,-3.7,-3.5,/
CC(=O)c1ccc(CCCC(=O)O)cc1,-0.5,-1.3,-1.7,1.7,4.9*
CCCC(=O)Nc1ccc(C(=O)COC(=O)C2CC2C)cc1 (centres undefined),3.3,0.1,4.2,2.2,0.4
CC1CCCCN1S(=O)(=O)c1coc(C(N)=O)c1 (centres undefined),0.0,-1.2,0.4,-0.6,1.7
O=C(O)c1ccc(/C=N/Nc2nnnn2-c2ccccc2)cc1,0.4,1.6*,0.0,-0.2,-2.0
COc1ccc(-c2coc3cc(O[C@@H]4O[C@H](CO)[C@@H](O)[C@H](O)[C@H]4O)ccc3c2=O)cc1,2.7,-0.3,8.1,5.6,2.2
COc1ccc(C(N)=S)cc1,0.2,-1.1,-1.4,-2.4,4.3*
CCN1CCCC1CNC(=O)Cn1nc(C)n2c(cc3cc(F)ccc32)c1=O (centres undefined),0.7,0.0,-1.3,-0.5,1.4
CCOC(=O)CC1CCCCN1Cc1cn[nH]c1-c1ccc(F)cc1F (centres undefined),-0.1,-1.3,-4.2,-1.7,4.7*
COc1ccc(-c2cc(=Nc3ccc(C(=O)O)cc3)c3cc(C)ccc3o2)cc1,4.1*,0.7,13.1*,5.7*,1.4
CCN(CC)c1ccc(/C=N\NC(N)=O)cc1,-0.6,-1.4,-6.1,-2.8,-0.6
Brc1ccc(-c2csc(-c3ccncc3)n2)cc1,0.1,-0.8,7.4,0.4,-0.2
COc1cccc(CNC(=O)C2CCCN(c3ncccn3)C2)c1OC (centres undefined),-0.6,-1.7,0.5,3.1,/
Cc1oc(=O)c(NC(=O)c2ccccc2)cc1C(N)=O,0.1,-0.4,-0.6,1.1,/
Cc1cc(C(=O)NNC(=O)c2sccc2C)c(C)o1,4.3*,-0.1,2.9,0.9,0.6
C[C@]12C(=O)N(c3ccc(Br)cc3)C(=O)N1[C@H]1c3ccccc3OC[C@@H]1[C@H]2c1ccccc1,-1.0,-0.9,2.1,5.8*,0.2
CC(=O)Nc1cccc(-c2cc(C(C)=O)c3n(c2=O)CCC3)c1,-0.2,-0.8,2.8,-0.7,/
CCC[C@H]1[C@@H](NC(=O)NCC)CC[C@@]23CCCN2C(=O)CCC[C@@H]13,/,-1.4,1.5,-0.1,/
CCOC(=O)[C@]12CCCC=C1N(CCCOC)C(=O)[C@@H]2CC(=O)NCC1CCCCC1,0.1,0.0,-3.0,-2.1,/
O=C(c1ccco1)N1CCC(Oc2cccnc2)CC1,0.2,-1.1,0.6,-1.9,/
Cn1c(=O)cc(SCC(=O)N2CCN(C3CCCCC3)CC2)c2ccccc21,1.7,-0.8,0.4,-0.2,7.3*
O=c1cc(-c2ccccc2F)oc2ccccc12,2.1,-0.7,11.1*,0.8,0.2
O=C(O)CCC(=O)Nc1cccc2cccnc12,0.2,-0.5,-1.4,-1.1,5.2*
Cc1ccc(C(=O)NC(=S)N(C)C2CCCCC2)cc1,3.2,0.3,10.5*,4.0,0.1
COc1ccc([C@H]2OC(=O)C[C@H]2C(=O)N2CCCCC2)cc1OC,0.3,-1.4,2.2,-3.9,/

# Compound activity: PubChem, The Scripps Research Institute Molecular Screening Center
